Compound activity as filed in PubChem BioAssay.
aSyn UTR inh = MLPCN primary screen, SNCA 5' untranslated region; alpha-synuclein 5'UTR reporter, inhibitor activity; inhibition, % (tested at 7.5 µM); 300,000 tested, 0.82% active; AID 1813; in the data active means inhibition above about 60%;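 further: H4 neuroglioblastoma cells stably carrying SNCA 5'UTR luciferase fusion; 0% = DMSO wells and 100% = positive control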
IEC-6 tox = kills IEC-6 intestinal cells in KLF5 counter-screen; inhibition, % at 5 µM; 290,000 tested, 0.78% active; IEC-6 cytotoxicity, luminescence viability; in the data active means inhibition above about 22%;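 further: 0% = plate median of test compound wells and 100% = cytotoxic reference compound wells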
KLF5 inhibitor = suppresses KLF5 promoter-driven expression | 290,000 tested, 0.23% active | DLD-1 KLF5 promoter-luciferase reporter, luminescence | inhibition, % at 5 µM | AID 1700;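 active means inhibition above a per-plate limit of that plate's mean compound inhibition plus 3 SD, cut at about 60% in these data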;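 further: 0% = DMSO wells and 100% = LY294002 at 200 µM; higher means less KLF5 promoter-driven luciferase light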
APP transl inh = APP translation inhibition. 190,000 tested, 0.82% active. inhibition, % at 2 µM. SH-SY5Y APP 5'UTR-luciferase reporter, luminescence. AID 1285;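 active means inhibition above a set limit, derived from the sample mean plus 3 SD, cut at about 45% in these data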
BaF3 tox = parental Ba/F3 viability inhibition as JAK2V617F counter-screen; inhibition, % at 5.6 µM; CellTiter-Glo ATP luminescence; 220,000 tested, 1.1% active; AID 1486;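 active means inhibition above a per-campaign cutoff, the mean inhibition of all tested compounds plus 3 SD, cut at about 27% in these data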;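 further: 0% = DMSO wells and 100% = JAK Inhibitor I control wells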
Ba/F3 V617F tox = lowers viability of Ba/F3 cells expressing EpoR and JAK2V617F | 220,000 tested, 1.1% active | ATP luminescence | inhibition, % at 5.6 µM;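 active means inhibition above the campaign mean plus 3 SD over all tested compounds, cut at about 24% in these data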;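 further: cytokine-independent growth of Ba/F3 cells driven by EpoR plus mutant JAK2; 0% = DMSO-treated cells and 100% = JAK inhibitor I control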
An asterisk follows results filed as active; / = no result shown. Only some compounds are listed: those with a hit (about 2.2% of all), similar ones and a draw of the others.

SMILES	aSyn UTR inh	IEC-6 tox	KLF5 inhibitor	APP transl inh	BaF3 tox	Ba/F3 V617F tox
Cc1n(CC(=O)c2ccc(F)cc2)c2ccccc2[n+]1C	5.5	4.8	-18.8	6.5	27.8*	14.8
CC(C)(C)NC(=O)C(c1ccncc1)N(Cc1cccs1)C(=O)Cn1nnc(-c2ccc(F)cc2)n1 (stereo not given)	-19.4	11.6	-3.5	5.0	2.8	-0.8
COc1ccc(C(=O)/C(C#N)=N/Nc2ccccc2[N+](=O)[O-])cc1	-26.1	3.8	-5.8	70.4*	2.3	-0.6
COc1ccc(-c2nnc(NC(=O)c3ccc4c(c3)OCCO4)o2)cc1	104.7*	6.0	9.1	/	/	/
COCCOC(=O)c1[nH]c2c(c1C)C(=O)CC(c1ccco1)C2 (stereo not given)	43.9	16.7	15.8	95.5*	76.8*	76.1*
O=C1c2cccc3c(Cl)ccc(c23)C(=O)N1O	10.0	21.9*	-1.6	-6.4	5.3	-1.6
CCCCn1c(N)c(N(CC(C)C)C(=O)C2CCN(S(=O)(=O)c3ccc(Cl)cc3)CC2)c(=O)[nH]c1=O	-8.9	/	/	/	/	/
Nc1ccc2nc(-c3ccc(N)c(Cl)c3)[nH]c2c1	-114.7	-0.6	-86.7	-59.2	13.7	13.2
CCCN(Cc1cc2cc(OC)ccc2[nH]c1=O)C(=O)c1ccncc1	-29.2	11.4	4.9	4.5	7.1	3.2
Cn1c2ccccc2c(=O)c2cc(C#CC3(O)CCCCC3)ccc21	76.9*	10.8	59.3	/	/	/
CCc1ccc2nc(SCC(=O)N3CC(=O)Nc4ccccc43)c(C#N)cc2c1	-1.1	-5.0	-37.6	93.7*	5.8	4.2
Cc1cc(S(=O)(=O)N2CCN=C2c2ccccc2)ccc1F	34.8	0.8	-35.1	-6.6	3.1	1.4
CCOC(=O)Cn1nnnc1CN(Cc1cccs1)Cc1cc2cc(C)ccc2[nH]c1=O	22.9	-6.8	7.1	62.1*	2.5	-1.4
Cc1cc(N2C(=O)C=CC2=O)c([N+](=O)[O-])cc1C	21.4	4.6	-21.9	62.2*	2.8	-2.5
CCOc1ccc(-c2cc(CCCC(=O)NCc3ccc(C)cc3)no2)cc1	80.7*	-1.2	17.1	29.5	6.0	1.0
CCn1nccc1C(=O)Nc1ccc(C(=O)OC(C)C)cc1	-163.0	7.7	-50.9	/	/	/
Cc1ccc(-n2c(C)cc(C(=O)COc3cccnc3[N+](=O)[O-])c2C)cc1	64.1*	0.9	28.0	-26.9	5.7	0.8
CC(=O)N1N=C(c2ccccc2)CC1c1ccc2c(c1)OCO2 (stereo not given)	-27.3	-1.2	-30.4	/	/	/
Cc1cccc(-n2ncc3c2CCCC3NC(=O)c2ccc[n+]([O-])c2)c1C (stereo not given)	-7.0	-5.9	-28.6	/	/	/
CCc1cc2c(=O)n(Cc3ccco3)c(SCc3c(C)noc3C)nc2s1	33.6	9.1	0.2	50.3*	3.4	5.0
Cc1[nH]c2ccc(F)cc2c1CCN(Cc1cccnc1)C(=S)Nc1cccc(F)c1	17.7	4.3	-13.4	-15.3	28.4*	31.1*
O=C(CCSc1ccccc1)Nc1nnc(-c2cccs2)o1	-35.3	-1.2	-11.9	-6.5	-3.0	-3.8
O=C1c2ccccc2C(=O)c2[nH]cnc21	18.0	5.2	-29.8	/	6.0	-1.9
CCOc1ccc(/C=C2\CCCc3c2nc2ccccc2c3C(=O)O)cc1OC	-5.7	-9.3	-11.9	/	/	/
COc1ccc2c(c1)c(/C=N/Nc1nc3ccccc3[nH]1)c(C)n2C	-115.2	16.4	-41.7	/	53.0*	2.5
SMILES	aSyn UTR inh	IEC-6 tox	KLF5 inhibitor	APP transl inh	BaF3 tox	Ba/F3 V617F tox
Cc1cccc(NC(=O)COc2ccccc2C(=O)NC(C)c2ccccc2)c1 (stereo not given)	9.7	1.7	-4.3	/	/	/
CC(C)[C@H](NC(=O)c1ccccc1)C(=O)OCC(=O)c1ccc(S(=O)(=O)N2CCCCC2)cc1	2.1	/	/	/	/	/
C=CCn1c(C)cc(C2=NNC(=NC(C)(C)C)SC2)c1C	89.4*	0.6	-27.2	-127.6	-0.2	1.9
CC(C)C(=O)Nc1ccc(-c2nc3ncccc3o2)cc1	-8.9	8.6	-52.5	/	/	/
Cc1ccc(NC(=O)C2CCCCC2)c(O)c1	-7.7	2.4	-22.5	-13.1	2.6	1.3
Cc1cc(C)[n+]2[nH]c(N)c(N=Nc3ccccc3)c2n1	-49.5	4.7	-15.3	/	1.1	-3.3
CCOc1cccc(/C=N/Nc2ccc(S(=O)(=O)N(CC)CC)cn2)c1O	88.2*	3.9	17.7	82.9*	2.0	-2.6
